# Measurements as given in PubChem BioAssay.
# Active and inactive are the calls of the source.
# Tests used:
# [1] = small molecules captured by biotinylated probe aFSTL3 – biochemical, small-molecule microarray, fluorescence 635/667, stem cell growth factor project, primary screen (AID 1064); conditions: higher = more signal;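 note: measures binding of the biotinylated anti-FSTL3 antibody to printed compounds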
# [2] = binders from COS7 lysate, DM2A8 probe, primary screen, torsin A project, cell lysate, small-molecule microarray, fluorescence 635/667 (AID 1065); conditions: higher = more signal, COS7 lysate expressing mutant human TOR1A
# [3] = small molecules captured by biotinylated probe aFGF2 – biochemical, small-molecule microarray, fluorescence 635/667, stem cell growth factor project, primary screen (AID 1067); conditions: higher = more signal;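 note: measures binding of biotinylated aFGF2 protein to printed compounds on slides; z-score merges feature fluorescence and signal-to-noise across triplicate slides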
# [4] = small molecules captured by biotinylated probe aFGF10 – biochemical, small-molecule microarray, fluorescence 635/667, stem cell growth factor project, primary screen (AID 1071); conditions: higher = more signal;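 note: score merges 667 nm spot intensity and signal to noise from triplicate slides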
# [5] = target: Neurogenic locus notch homolog protein 2 (Homo sapiens) (UniProt Q04721); experiment: small molecules binding Notch2 protein – biochemical, small-molecule microarray, 635 nm fluorescence, stem cell growth factors, primary screen (AID 1073); conditions: higher = more signal
# [6] = target: Pro-neuregulin-1, membrane-bound isoform (Homo sapiens) (UniProt Q02297); experiment: small molecules binding neuregulin-1 protein – biochemical, small-molecule microarray, fluorescence 635/667, psychiatric disease protein project, primary screen (AID 1075); conditions: NRG1 binding, 635 nm fluorescence, higher = more signal;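 note: score combines 667 nm spot fluorescence with signal to noise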
# [7] = system: Neuregulin-1 EGF-like domain; experiment: small molecules binding NRG1 EGF domain – biochemical, small-molecule microarray, 635 nm fluorescence, primary screen (AID 1081); conditions: higher = more signal;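 note: binding of the protein to compounds printed on small-molecule microarray slides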
# [8] = FRG1 expression reporter modulators in myotubes – cell-based, C2C12 myotubes, firefly/Renilla luciferase, luminescence, FRG1 inhibition for FSHD, primary screen (AID 1084); conditions: FRG1 promoter luciferase, higher = more signal, called active from +8 up or from −8 down
# [9] = small molecules captured by biotinylated probe aFST – biochemical, small-molecule microarray, fluorescence 635/667, stem cell growth factor project, primary screen (AID 1086); conditions: higher = more signal;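 note: score merges 667 nm fluorescence with signal-to-noise of each printed compound spot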
# [10] = binders of probe aHhip on microarray, primary screen, stem cell growth factor project, biochemical, small-molecule microarray, fluorescence 635/667 (AID 1087); conditions: higher = more signal;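 note: score merges spot fluorescence at 667nm with spot signal to noise ratio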
# [11] = system: PRMT1 (protein arginine N-methyltransferase 1); experiment: small molecules binding arginine methyltransferase PRMT1 – biochemical, small-molecule microarray, 635 nm fluorescence, primary screen (AID 1088); conditions: higher = more signal;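 note: binding of Prmt1 protein to compounds spotted on small-molecule microarray slides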
# [12] = growth effects on S. cerevisiae YJM789 – YJM789 clinical isolate, OD600, 24 h, basal, primary screen (AID 1089); conditions: higher = more signal, called active from +8 up or from −8 down;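 note: growth of clinical yeast isolate S. cerevisiae YJM 789 seeded 1000 cells per well; test concentration not given here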
# [13] = S. pombe growth modifiers, basal conditions – strain 972, OD600, 24 h, no modulator, primary screen (AID 1090);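 note: basal condition with compound alone and no growth modifier present; test concentration not given here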; conditions: S. pombe 972 growth, higher = more signal, called active from +8 up or from −8 down
# [14] = budding yeast growth modifiers under rapamycin – strain BY4716, OD600, 96 h, primary screen (AID 1091); note: test concentration not given here; conditions: S. cerevisiae BY4716 + rapamycin, higher = more signal, called active from +8 up or from −8 down
# [15] = target: Torsin-1A-interacting protein 2 (Homo sapiens) (UniProt Q8NFQ8); experiment: small molecules binding lysate-expressed LULL1 – cell lysate, human LULL1 lysate, 635/667 nm fluorescence, primary screen (AID 1092); conditions: small-molecule microarray, hLULL1 lysate binding, 635 nm fluorescence; higher = more signal;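 note: probe is lysate of COS7 cells overexpressing human LULL1; score merges per-feature 667 nm fluorescence with signal-to-noise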
# [16] = optical density change of DRC41 E. coli – strain DRC41, OD650, 24 h, E. coli filamentation project, primary screen (AID 1093);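 note: MC1000 strain lacking acrAB efflux and sulA so SOS filamentation is blocked; test concentration not given here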; conditions: E. coli DRC41 growth, higher = more signal, called active from +8 up or from −8 down
# [17] = probe aLefty2 binding to arrayed compounds – biochemical, biotinylated probe, 635/667 nm fluorescence, primary screen (AID 1094); conditions: small-molecule microarray, higher = more signal;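 note: score merges spot fluorescence near 667 nm with spot signal-to-noise ratio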
# [18] = system: Noggin (protein binding on small-molecule microarray); experiment: small molecules binding Noggin protein – biochemical, 635/667 nm fluorescence, primary screen (AID 1095); conditions: 635 nm fluorescence, higher = more signal;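 note: score merges 667 nm feature fluorescence with signal to noise over triplicate slides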
# [19] = target: Neurogenic locus notch homolog protein 3 (Homo sapiens) (UniProt Q9UM47); experiment: small molecules binding NOTCH3 protein – biochemical, 635/667 nm fluorescence, primary screen (AID 1096); conditions: small-molecule microarray, 635 nm fluorescence, higher = more signal
# [20] = probe aEGFR binding to arrayed compounds – biochemical, biotinylated probe, 635/667 nm fluorescence, primary screen (AID 1097); conditions: small-molecule microarray, higher = more signal;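 note: probe is a biotinylated anti-EGFR antibody binding compounds printed on slides; score combines fluorescence near 667 nm and signal to noise of each spot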
# Torsin-1A-interacting protein 2 (Homo sapiens), sequence (Q8NFQ8 whole entry, looked up): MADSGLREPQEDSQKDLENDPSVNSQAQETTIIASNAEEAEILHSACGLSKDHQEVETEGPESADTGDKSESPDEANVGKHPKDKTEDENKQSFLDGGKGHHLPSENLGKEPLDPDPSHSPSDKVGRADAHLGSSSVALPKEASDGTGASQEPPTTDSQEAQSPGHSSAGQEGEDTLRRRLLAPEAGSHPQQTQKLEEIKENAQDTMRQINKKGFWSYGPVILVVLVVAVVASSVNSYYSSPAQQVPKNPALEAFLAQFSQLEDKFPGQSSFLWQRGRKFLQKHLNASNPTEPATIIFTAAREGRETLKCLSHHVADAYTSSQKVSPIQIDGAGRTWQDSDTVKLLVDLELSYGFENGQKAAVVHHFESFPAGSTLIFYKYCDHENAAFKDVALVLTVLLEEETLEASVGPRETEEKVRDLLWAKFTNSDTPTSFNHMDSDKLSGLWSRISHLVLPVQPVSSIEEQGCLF
# Neurogenic locus notch homolog protein 3 (Homo sapiens), sequence (Q9UM47 whole entry, looked up): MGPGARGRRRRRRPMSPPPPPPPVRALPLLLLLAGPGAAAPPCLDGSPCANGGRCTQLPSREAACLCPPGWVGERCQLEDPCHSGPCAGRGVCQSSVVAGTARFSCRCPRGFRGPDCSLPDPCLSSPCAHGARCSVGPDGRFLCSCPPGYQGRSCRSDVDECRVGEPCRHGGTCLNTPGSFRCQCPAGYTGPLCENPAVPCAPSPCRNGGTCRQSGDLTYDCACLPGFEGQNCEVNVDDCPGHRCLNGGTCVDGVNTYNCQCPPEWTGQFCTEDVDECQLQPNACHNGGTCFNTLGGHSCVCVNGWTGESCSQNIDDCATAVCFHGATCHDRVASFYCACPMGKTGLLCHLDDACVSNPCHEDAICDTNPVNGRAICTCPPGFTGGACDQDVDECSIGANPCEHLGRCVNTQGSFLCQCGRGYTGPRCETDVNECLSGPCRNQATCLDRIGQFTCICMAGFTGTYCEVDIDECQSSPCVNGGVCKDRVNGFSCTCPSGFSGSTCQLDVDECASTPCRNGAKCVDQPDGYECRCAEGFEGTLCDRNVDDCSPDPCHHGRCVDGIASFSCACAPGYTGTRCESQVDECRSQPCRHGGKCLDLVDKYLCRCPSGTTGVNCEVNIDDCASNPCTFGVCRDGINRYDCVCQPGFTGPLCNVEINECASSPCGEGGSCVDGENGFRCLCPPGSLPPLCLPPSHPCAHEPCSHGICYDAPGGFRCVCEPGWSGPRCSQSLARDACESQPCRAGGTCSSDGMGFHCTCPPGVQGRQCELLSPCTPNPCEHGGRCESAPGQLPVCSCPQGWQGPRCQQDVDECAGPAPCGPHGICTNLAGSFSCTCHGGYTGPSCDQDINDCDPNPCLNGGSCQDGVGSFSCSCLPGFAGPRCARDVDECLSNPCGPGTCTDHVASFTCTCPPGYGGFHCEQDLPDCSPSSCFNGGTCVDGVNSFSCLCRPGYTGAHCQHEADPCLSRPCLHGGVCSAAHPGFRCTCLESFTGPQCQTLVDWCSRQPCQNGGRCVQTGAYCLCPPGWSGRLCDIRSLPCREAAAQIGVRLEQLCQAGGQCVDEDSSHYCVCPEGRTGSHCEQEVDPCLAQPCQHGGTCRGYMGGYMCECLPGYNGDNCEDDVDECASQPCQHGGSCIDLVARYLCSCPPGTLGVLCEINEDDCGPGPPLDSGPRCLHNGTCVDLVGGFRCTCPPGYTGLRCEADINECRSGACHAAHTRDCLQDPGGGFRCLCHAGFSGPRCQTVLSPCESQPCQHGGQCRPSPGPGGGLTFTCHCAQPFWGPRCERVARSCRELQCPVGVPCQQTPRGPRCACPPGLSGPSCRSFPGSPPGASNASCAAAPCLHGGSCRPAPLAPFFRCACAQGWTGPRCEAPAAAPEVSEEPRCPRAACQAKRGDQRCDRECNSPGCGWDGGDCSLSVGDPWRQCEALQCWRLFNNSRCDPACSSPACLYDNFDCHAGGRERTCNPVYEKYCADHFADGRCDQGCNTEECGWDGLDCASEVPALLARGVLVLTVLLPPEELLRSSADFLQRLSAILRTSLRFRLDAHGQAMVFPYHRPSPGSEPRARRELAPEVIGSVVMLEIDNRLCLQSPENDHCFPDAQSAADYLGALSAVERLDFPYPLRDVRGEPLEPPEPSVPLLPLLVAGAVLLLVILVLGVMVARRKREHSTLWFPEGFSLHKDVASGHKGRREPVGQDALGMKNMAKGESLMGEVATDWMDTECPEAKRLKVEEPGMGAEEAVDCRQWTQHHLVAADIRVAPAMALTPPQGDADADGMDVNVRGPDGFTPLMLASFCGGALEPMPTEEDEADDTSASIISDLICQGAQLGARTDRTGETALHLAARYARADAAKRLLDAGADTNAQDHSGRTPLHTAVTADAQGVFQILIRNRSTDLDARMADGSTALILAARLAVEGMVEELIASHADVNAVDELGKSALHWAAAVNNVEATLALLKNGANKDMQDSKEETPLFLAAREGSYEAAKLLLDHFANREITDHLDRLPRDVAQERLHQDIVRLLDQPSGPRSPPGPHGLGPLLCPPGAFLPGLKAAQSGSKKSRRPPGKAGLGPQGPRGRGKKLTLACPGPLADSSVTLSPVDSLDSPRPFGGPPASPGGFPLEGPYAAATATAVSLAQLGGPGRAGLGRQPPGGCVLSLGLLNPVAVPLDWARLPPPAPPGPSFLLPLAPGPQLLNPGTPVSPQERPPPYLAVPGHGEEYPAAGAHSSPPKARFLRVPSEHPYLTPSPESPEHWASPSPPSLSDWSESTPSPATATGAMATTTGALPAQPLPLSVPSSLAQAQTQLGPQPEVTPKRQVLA
# Pro-neuregulin-1, membrane-bound isoform (Homo sapiens), sequence (Q02297 whole entry, looked up, the tested form may be a part, canonical isoform): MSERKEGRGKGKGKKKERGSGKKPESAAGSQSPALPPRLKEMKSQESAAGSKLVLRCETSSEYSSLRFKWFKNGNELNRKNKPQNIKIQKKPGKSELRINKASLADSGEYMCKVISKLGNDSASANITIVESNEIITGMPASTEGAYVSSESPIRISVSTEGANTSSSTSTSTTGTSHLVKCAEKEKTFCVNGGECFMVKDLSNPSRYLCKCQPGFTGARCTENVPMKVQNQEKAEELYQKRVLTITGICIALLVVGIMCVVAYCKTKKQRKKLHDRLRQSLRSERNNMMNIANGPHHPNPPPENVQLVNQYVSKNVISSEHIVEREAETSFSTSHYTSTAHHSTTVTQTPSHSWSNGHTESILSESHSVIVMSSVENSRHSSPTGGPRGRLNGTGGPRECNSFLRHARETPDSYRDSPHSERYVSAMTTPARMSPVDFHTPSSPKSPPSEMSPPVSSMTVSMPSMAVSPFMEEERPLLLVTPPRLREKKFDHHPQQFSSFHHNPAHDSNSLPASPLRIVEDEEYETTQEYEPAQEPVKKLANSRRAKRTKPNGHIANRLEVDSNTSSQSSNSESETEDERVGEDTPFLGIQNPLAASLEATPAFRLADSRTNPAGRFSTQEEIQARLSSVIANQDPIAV
SMILES,composite z-score [1],composite z-score [2],composite z-score [3],composite z-score [4],composite z-score [5],composite z-score [6],composite z-score [7],z-score [8],composite z-score [9],composite z-score [10],composite z-score [11],z-score [12],z-score [13],z-score [14],composite z-score [15],z-score [16],composite z-score [17],composite z-score [18],composite z-score [19],composite z-score [20]
COCCCNC(=O)[C@@]1(Sc2ccc(C)cc2)CC(=O)N(C2Cc3ccccc3C2)[C@@H]1c1ccc(CO)cc1I,0.926,-0.247,-0.156,-0.379,-1.02,1.12,-0.447,-0.703 (inactive),-0.926,-0.294,-0.649,-0.881 (inactive),-1.79 (inactive),1.43 (inactive),-0.165,-0.421 (inactive),-0.0441,-1.39,-1.16,-0.251
COCCCNC(=O)[C@]1(Cc2ccccc2CN=[N+]=[N-])N=C(c2ccc(OCCCO)cc2)O[C@@H]1c1ccccc1,-0.254,1.19,0.0788,0.627,1.09,0.969,1.12,-3.73 (inactive),1.03,-0.0645,0.972,-0.212 (inactive),-0.0448 (inactive),30.9 (active),2.67,1.01 (inactive),-0.0819,0.348,0.599,0.0316
C=C(CCCC)C(=O)CC[C@@H](OC(=O)c1cccnc1)c1ccccc1OCCO,0.0165,0.77,-0.0878,0.0032,-0.872,-0.413,-0.0199,-0.449 (inactive),-0.604,-0.0994,1.31,-0.765 (inactive),-1.37 (inactive),-0.24 (inactive),0.178,0.22 (inactive),0.0166,0.836,0.144,-0.0565
O=C1OC[C@@H](c2ccccc2)N2CC(/C=C/c3ccccc3)=CC12 (stereo not given in full),0.528,-0.477,-0.222,-0.77,-1.18,-0.586,0.219,-0.639 (inactive),-1.31,-0.268,-1.07,0.0482 (inactive),-1.27 (inactive),0.321 (inactive),-0.79,0.701 (inactive),-0.158,-1.37,-0.0841,-0.425
Cc1ccc(S[C@]2(C(=O)NC3CC3)CC(=O)N(Cc3ccccc3Cl)[C@@H]2c2ccc(CO)cc2I)cc1,0.29,0.132,-0.106,0.171,0.0538,1.72,1.24,-2.19 (inactive),-0.0129,-0.123,1.54,-0.362 (inactive),-1.83 (inactive),0.67 (inactive),3.22,0.481 (inactive),0.0448,1.34,0.304,-0.0238
O=C1c2ccccc2[C@](Cc2ccccc2I)(C(=O)NCCN2CCOCC2)[C@H](c2ccc(CO)cc2)N1Cc1ccccc1,-0.0634,0.783,-0.0356,0.699,1.33,1.1,1.33,-3.84 (inactive),0.983,0.519,1.52,0.189 (inactive),0.0239 (inactive),-0.477 (inactive),2.8,0.47 (inactive),0.182,0.406,1.08,0.225
O=C1C[C@@](C(=O)NCC(F)(F)F)(c2ccc([N+](=O)[O-])cc2)[C@@H](c2ccc(CO)cc2)N1C1CCCCC1,0.99,1.2,0.0216,0.606,0.303,1.24,1.37,0.265 (inactive),0.243,0.554,1.56,-0.748 (inactive),-0.209 (inactive),-0.917 (inactive),3.48,0.258 (inactive),0.11,0.956,0.823,-0.0271
COCCOC(=O)N1C(=O)[C@@]2(c3cc(C#CCNC(N)=O)ccc31)[C@H](C(=O)N1CCCCCCC1)[C@H]1C(=O)O[C@H](c3ccccc3)[C@H](c3ccccc3)N1[C@@H]2c1ccc(O)cc1,0.333,0.189,-0.0557,0.159,0.845,0.571,0.596,-0.134 (inactive),0.706,0.0066,1.41,0.355 (inactive),-0.216 (inactive),0.903 (inactive),1.66,0.0623 (inactive),0.111,1.46,1.08,-0.0381
[N-]=[N+]=Nc1ccccc1[C@H]1OC(c2ccc(OCCCO)cc2)=N[C@@]1(CCS(=O)(=O)c1ccccc1)C(=O)N1CCCCC1,1.26,0.526,0.0056,0.699,1.43,1.46,1.2,1.8 (inactive),1.24,-0.201,1.51,-0.347 (inactive),0.189 (inactive),2.73 (inactive),3.16,-0.413 (inactive),0.428,0.0467,1.12,0.176
C=C[C@@H](COC(C)=O)NS(=O)(=O)c1ccc(Br)cc1,-0.35,0.242,-0.0296,0.135,0.414,0.0227,0.564,1.39 (inactive),0.111,-0.0672,0.317,-0.952 (inactive),-15.7 (active),-1.36 (inactive),0.399,-0.819 (inactive),-0.176,0.516,0.269,-0.157
